Target: Misshapen-like kinase 1 (Homo sapiens) (UniProt Q8N4C8)
Conditions: at 1 µM

Chain of Misshapen-like kinase 1 (Homo sapiens) (Q8N4C8 whole entry, looked up): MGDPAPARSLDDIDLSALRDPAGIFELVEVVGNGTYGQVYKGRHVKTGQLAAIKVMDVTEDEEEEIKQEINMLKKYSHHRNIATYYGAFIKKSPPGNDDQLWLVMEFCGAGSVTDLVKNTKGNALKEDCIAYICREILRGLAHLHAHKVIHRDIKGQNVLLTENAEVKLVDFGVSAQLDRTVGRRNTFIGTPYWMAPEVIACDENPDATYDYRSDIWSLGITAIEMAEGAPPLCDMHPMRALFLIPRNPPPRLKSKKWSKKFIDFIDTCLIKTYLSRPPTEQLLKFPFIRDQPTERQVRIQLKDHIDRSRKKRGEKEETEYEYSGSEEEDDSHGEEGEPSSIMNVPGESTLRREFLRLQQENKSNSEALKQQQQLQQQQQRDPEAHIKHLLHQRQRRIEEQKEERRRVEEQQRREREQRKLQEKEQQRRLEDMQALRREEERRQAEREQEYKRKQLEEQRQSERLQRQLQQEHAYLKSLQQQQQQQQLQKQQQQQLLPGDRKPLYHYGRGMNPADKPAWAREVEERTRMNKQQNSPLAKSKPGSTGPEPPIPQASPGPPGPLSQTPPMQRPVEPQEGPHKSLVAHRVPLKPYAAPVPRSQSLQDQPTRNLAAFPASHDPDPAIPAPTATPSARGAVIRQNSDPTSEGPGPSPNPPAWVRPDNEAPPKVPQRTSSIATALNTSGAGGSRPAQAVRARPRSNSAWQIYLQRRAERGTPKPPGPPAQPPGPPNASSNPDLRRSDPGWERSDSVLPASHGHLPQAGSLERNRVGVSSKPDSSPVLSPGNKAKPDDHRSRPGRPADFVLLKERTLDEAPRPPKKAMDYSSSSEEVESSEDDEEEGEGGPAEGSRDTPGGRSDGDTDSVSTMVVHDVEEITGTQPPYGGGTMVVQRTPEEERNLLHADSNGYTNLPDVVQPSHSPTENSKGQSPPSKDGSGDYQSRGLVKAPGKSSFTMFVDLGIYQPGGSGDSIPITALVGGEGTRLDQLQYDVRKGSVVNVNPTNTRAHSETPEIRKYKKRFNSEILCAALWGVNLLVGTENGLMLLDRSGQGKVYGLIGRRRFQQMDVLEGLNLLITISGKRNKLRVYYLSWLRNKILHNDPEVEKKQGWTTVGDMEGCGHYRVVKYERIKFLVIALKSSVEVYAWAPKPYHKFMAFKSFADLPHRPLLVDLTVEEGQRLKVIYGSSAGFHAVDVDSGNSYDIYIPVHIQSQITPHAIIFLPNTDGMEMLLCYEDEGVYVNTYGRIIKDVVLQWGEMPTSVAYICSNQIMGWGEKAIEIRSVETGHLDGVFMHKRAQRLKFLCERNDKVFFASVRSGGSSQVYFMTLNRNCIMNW

| Compound | inhibition [%] |
| --- | --- |
| NS(=O)(=O)c1ccc(N/C=C2\C(=O)Nc3ccc4ncsc4c32)cc1 | 76.9 |
| CCn1c(-c2nonc2N)nc2c(C#CCN)ncc(OCCCN)c21 | 11.5 |
| COc1cc(C=NNc2ncnc3c2cnn3Cc2ccccc2)ccc1O | 5.48 |
| Fc1ccc(-c2ncn(C3CCNCC3)c2-c2ccnc(Oc3ccccc3)n2)cc1 | 6.65 |
| COc1cccc(COc2cc(-n3cnc4ccccc43)sc2C(N)=O)c1 | 16.3 |
| Nc1nonc1-c1nc2cnccc2n1C1CCCCC1 | 31.4 |
| COc1cc2c(cc1Nc1nc(Nc3ccsc3C(N)=O)c3cc[nH]c3n1)N(C(=O)CN(C)C)CCC2 | 17 |
| NS(=O)(=O)c1ccc(-c2ccc3c(NC(=O)C4CC4)n[nH]c3c2)cc1 | 4.48 |
| COc1cccc(-n2ncc3c(N/N=C/c4ccncc4)ncnc32)c1 | 55.4 |
| Cc1cc(-c2ccco2)cc(C)c1/C=C/c1cncc(-c2nn[nH]n2)c1 | 0.04 |
| CCn1c(-c2nonc2N)nc2c(C#CC(C)(C)O)ncc(OCC3CCNCC3)c21 | 13.3 |
| NC(=O)c1sc(-n2cnc3cc(C(F)(F)F)ccc32)cc1OCc1ccccc1Br | 11.4 |
| CCn1c(-c2nonc2N)nc2c(C#CC(C)(C)O)nc(O[C@@H](CN)c3ccccc3)cc21 | 11 |
| CCn1c(-c2nonc2N)nc2c(C#CC(C)(C)O)ncc(OC[C@@H]3CCCN3)c21 | 0.93 |

Target: T1, Serine/threonine-protein kinase 4 (Homo sapiens) (UniProt Q13043);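 note: mean inhibition of MST1, reported as part of the GSK PKIS dataset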
T1 sequence (whole entry): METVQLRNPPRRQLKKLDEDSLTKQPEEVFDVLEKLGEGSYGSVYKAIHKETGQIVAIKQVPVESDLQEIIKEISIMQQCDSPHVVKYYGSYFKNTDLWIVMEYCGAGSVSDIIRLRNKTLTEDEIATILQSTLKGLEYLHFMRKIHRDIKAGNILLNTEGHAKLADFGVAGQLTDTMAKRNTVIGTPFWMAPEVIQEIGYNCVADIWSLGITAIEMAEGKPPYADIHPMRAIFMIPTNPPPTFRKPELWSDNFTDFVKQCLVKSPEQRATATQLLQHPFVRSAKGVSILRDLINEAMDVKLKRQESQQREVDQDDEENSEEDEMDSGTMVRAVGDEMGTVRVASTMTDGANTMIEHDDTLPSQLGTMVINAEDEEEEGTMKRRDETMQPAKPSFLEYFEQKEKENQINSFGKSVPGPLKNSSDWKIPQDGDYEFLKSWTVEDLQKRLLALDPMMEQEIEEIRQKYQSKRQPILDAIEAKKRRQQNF
Conditions: at 0.1 µM

| Compound | inhibition [%] |
| --- | --- |
| NS(=O)(=O)c1ccc(N/C=C2\C(=O)Nc3ccc4ncsc4c32)cc1 | 70.2 |
| CCn1c(-c2nonc2N)nc2c(C#CCN)ncc(OCCCN)c21 | 2 |
| COc1cc(C=NNc2ncnc3c2cnn3Cc2ccccc2)ccc1O | -3.73 |
| Fc1ccc(-c2ncn(C3CCNCC3)c2-c2ccnc(Oc3ccccc3)n2)cc1 | 0.94 |
| COc1cccc(COc2cc(-n3cnc4ccccc43)sc2C(N)=O)c1 | -1.11 |
| Nc1nonc1-c1nc2cnccc2n1C1CCCCC1 | 0.54 |
| COc1cc2c(cc1Nc1nc(Nc3ccsc3C(N)=O)c3cc[nH]c3n1)N(C(=O)CN(C)C)CCC2 | 1.72 |
| NS(=O)(=O)c1ccc(-c2ccc3c(NC(=O)C4CC4)n[nH]c3c2)cc1 | 3.07 |
| COc1cccc(-n2ncc3c(N/N=C/c4ccncc4)ncnc32)c1 | 9.07 |
| Cc1cc(-c2ccco2)cc(C)c1/C=C/c1cncc(-c2nn[nH]n2)c1 | 0.26 |
| CCn1c(-c2nonc2N)nc2c(C#CC(C)(C)O)ncc(OCC3CCNCC3)c21 | 8.62 |
| NC(=O)c1sc(-n2cnc3cc(C(F)(F)F)ccc32)cc1OCc1ccccc1Br | 1.82 |
| CCn1c(-c2nonc2N)nc2c(C#CC(C)(C)O)nc(O[C@@H](CN)c3ccccc3)cc21 | 3.02 |
| CCn1c(-c2nonc2N)nc2c(C#CC(C)(C)O)ncc(OC[C@@H]3CCCN3)c21 | 0.46 |

Source: ChEMBL document CHEMBL1961873, “Compounds: GSK PKIS; Assays: Nanosyn kinase panel” (2012)
